# Results filed as inconclusive are left out. Active and inactive are the calls of the source. Rule for the calls: active = hit-call score of the fitted dose curve at least 0.9, where 1 is the maximum; inconclusive = response in the unintended direction; inactive = score below 0.9.
# Experiments:
# [1] = molecular target: bovine Estrogen Receptor (ER), ESR1 (gene 407238) (UniProt P49884); assay: NVS_NR_bER: NovaScreen (NVS) Nuclear Receptor Binding Assay for bovine Estrogen Receptor (ER) (AID 2283345);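 note: actives lower the bound radioligand count which means they displace the ER ligand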
# Method in brief: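 Bovine uterine membranes; tritiated or iodinated radioligand; competitive displacement; 18 h; scintillation read; DMSO negative control; 25 uM duplicates, then concentration series for actives.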
# [2] = molecular target: chimpanzee Androgen Receptor (AR), AR (gene 747460) (UniProt O97775); assay: NVS_NR_cAR: NovaScreen (NVS) Nuclear Receptor Binding Assay for chimpanzee Androgen Receptor (AR) (AID 2283346);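 note: radioligand displacement from AR measured by scintillation counting in a cell-free assay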
# Method in brief: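 Cell-free radioligand displacement using receptor protein extracted from Sf9/Sf21 cells; bound radioligand measured by scintillation counting 72 hours after chemical dosing. Loss of signal versus DMSO baseline indicates binding; primary screen single-concentration in duplicate at 25 uM, actives followed in concentration series.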
# [3] = molecular target: Estrogen receptor (Homo sapiens) (UniProt P03372); assay: OT_ER_ERaERa_1440: Odyssey Thera (OT) 24-hour HEK293T Protein-Complementation Assay for Estrogen Receptor-alpha/-alpha Homodimer (AID 2283349);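 note: hits raise fluorescence above DMSO for agonists and antagonists alike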
# Method in brief: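 Stably transfected HEK293T; ERα LBD homodimer PCA. 24 h dosing, fluorescence intensity read, gain-of-signal vs DMSO.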
# [4] = molecular target: Estrogen receptor (Homo sapiens) + Estrogen receptor beta (Homo sapiens) (UniProt P03372+Q92731); assay: OT_ER_ERaERb_0480: Odyssey Thera (OT) 8-hour HEK293T Protein-Complementation Assay for Estrogen Receptor-alpha/-beta Heterodimer (AID 2283352)
# Method in brief: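 Increase in mean fluorescence intensity, measured by laser scanning plate cytometry, reported ER-alpha/ER-beta LBD complementation in HEK293T cells after 8 h chemical exposure. DMSO served as baseline; basal signal is low, punctate and cytoplasmic.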
# [5] = molecular target: Estrogen receptor (Homo sapiens) (UniProt P03372); assay: NVS_NR_hER: NovaScreen (NVS) Nuclear Receptor Binding Assay for human Estrogen Receptor (ER) (AID 2283348)
# Method in brief: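 Radiodetection of ligand displacement in a lysate-based, cell-free format using MCF7 extracts, read at 18 hours. Duplicate 25 uM primary testing, then concentration series for actives.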
# [6] = molecular target: Estrogen receptor (Homo sapiens) (UniProt P03372); assay: OT_ER_ERaERa_0480: Odyssey Thera (OT) 8-hour HEK293T Protein-Complementation Assay for Estrogen Receptor-alpha/-alpha Homodimer (AID 2283351);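 note: rise in fluorescence from reassembled reporter fragments on ERα LBD homodimer in nucleus or whole cell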
# Method in brief: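 Cells were treated for 8 hours, then imaged on a laser scanning plate cytometer. Complementation of reporter fragments fused to the human ERα ligand-binding domain (residues 310-547) in HEK293T gave fluorescence, and gain of signal over vehicle was fitted.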
# [7] = molecular target: Androgen Receptor/SRC-1 Co-activator, AR (gene 367) (UniProt P10275); assay: OT_AR_ARSRC1_0960: Odyssey Thera (OT) 16-hour HEK293T Protein-Complementation Assay for Androgen Receptor/SRC-1 Co-activator (AID 2283353);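 note: actives raise the signal above DMSO so potency reflects increased AR and SRC-1 complex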
# Method in brief: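 Stable HEK293T line carries AR and SRC-1 each linked to a Venus fragment; chemicals are applied for 16 h, cells imaged at two wavelengths, and the 488 nm nucleus/cytoplasm ratio is taken as the signal, rising relative to DMSO.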
# [8] = molecular target: Androgen Receptor/SRC-1 Co-activator, AR (gene 367) (UniProt P10275); assay: OT_AR_ARSRC1_0480: Odyssey Thera (OT) 8-hour HEK293T Protein-Complementation Assay for Androgen Receptor/SRC-1 Co-activator (AID 2283354);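 note: hits raise the complementation signal above DMSO so AC50 marks enhancers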
# Method in brief: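 After 8 h dosing, stably expressing HEK293T cells with split-Venus AR/SRC-1 fusions were imaged (488, 635nm). The 488nm N/C ratio per image gave the endpoint, analysed in the positive direction against DMSO.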
# Estrogen receptor (Homo sapiens), sequence (P03372 whole entry, looked up, the tested form may be a part): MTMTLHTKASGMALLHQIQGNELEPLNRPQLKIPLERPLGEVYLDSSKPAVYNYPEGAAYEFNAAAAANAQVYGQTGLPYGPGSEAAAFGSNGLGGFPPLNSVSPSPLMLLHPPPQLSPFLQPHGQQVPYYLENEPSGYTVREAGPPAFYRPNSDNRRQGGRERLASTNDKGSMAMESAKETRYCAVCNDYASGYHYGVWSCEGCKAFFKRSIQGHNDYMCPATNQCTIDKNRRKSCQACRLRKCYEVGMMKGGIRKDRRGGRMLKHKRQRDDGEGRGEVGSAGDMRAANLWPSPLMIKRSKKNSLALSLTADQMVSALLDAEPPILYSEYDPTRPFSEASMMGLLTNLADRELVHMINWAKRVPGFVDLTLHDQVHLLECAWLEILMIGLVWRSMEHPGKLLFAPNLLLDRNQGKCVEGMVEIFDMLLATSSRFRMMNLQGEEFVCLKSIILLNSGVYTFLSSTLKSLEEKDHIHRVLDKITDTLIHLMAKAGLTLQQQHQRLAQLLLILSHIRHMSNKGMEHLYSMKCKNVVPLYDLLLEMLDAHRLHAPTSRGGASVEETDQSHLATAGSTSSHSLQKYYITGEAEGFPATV
# Estrogen receptor (Homo sapiens) + Estrogen receptor beta (Homo sapiens), sequence (P03372 whole entry, looked up, the tested form may be a part): as above
# Estrogen receptor (Homo sapiens) + Estrogen receptor beta (Homo sapiens), sequence (Q92731 whole entry, looked up, the tested form may be a part): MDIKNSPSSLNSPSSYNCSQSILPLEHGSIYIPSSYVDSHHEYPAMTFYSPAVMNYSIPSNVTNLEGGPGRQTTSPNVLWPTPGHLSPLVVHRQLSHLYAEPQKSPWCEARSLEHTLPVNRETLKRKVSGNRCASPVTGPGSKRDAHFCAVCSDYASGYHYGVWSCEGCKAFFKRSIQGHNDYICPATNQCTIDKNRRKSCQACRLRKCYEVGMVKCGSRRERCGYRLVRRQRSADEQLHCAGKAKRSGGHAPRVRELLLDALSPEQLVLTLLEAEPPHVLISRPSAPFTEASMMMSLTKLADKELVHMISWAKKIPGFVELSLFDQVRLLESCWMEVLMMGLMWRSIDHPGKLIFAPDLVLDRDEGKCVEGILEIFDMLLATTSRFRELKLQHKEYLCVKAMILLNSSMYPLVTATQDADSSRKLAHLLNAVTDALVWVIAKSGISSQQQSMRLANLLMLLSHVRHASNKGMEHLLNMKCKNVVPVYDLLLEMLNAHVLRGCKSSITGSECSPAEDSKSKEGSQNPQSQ
# chimpanzee Androgen Receptor (AR), AR (gene 747460), sequence (O97775 whole entry, looked up): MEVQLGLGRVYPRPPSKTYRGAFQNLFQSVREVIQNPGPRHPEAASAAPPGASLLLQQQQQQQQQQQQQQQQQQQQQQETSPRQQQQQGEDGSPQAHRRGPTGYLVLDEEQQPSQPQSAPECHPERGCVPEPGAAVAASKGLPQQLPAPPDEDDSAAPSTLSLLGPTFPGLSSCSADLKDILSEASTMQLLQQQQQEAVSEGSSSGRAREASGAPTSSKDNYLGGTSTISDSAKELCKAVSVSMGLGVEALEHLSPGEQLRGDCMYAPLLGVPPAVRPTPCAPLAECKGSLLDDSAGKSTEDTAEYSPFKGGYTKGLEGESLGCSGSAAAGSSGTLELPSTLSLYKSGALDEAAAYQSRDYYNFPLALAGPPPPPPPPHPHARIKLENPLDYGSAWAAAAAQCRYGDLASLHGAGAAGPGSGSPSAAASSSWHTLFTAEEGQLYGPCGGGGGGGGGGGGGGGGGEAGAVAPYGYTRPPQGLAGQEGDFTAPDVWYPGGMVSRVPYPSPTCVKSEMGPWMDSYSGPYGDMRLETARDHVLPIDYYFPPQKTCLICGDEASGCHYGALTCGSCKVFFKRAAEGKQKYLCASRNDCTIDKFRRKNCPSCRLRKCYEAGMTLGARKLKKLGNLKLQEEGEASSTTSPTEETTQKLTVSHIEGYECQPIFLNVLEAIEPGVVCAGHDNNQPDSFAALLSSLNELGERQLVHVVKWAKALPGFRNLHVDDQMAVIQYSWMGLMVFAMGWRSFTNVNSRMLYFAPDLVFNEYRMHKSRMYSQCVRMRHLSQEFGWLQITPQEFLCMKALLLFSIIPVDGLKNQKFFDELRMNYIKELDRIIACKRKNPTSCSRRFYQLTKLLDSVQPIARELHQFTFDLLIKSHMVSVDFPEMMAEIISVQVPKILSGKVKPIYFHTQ
# Androgen Receptor/SRC-1 Co-activator, AR (gene 367), sequence (P10275 whole entry, looked up, the tested form may be a part): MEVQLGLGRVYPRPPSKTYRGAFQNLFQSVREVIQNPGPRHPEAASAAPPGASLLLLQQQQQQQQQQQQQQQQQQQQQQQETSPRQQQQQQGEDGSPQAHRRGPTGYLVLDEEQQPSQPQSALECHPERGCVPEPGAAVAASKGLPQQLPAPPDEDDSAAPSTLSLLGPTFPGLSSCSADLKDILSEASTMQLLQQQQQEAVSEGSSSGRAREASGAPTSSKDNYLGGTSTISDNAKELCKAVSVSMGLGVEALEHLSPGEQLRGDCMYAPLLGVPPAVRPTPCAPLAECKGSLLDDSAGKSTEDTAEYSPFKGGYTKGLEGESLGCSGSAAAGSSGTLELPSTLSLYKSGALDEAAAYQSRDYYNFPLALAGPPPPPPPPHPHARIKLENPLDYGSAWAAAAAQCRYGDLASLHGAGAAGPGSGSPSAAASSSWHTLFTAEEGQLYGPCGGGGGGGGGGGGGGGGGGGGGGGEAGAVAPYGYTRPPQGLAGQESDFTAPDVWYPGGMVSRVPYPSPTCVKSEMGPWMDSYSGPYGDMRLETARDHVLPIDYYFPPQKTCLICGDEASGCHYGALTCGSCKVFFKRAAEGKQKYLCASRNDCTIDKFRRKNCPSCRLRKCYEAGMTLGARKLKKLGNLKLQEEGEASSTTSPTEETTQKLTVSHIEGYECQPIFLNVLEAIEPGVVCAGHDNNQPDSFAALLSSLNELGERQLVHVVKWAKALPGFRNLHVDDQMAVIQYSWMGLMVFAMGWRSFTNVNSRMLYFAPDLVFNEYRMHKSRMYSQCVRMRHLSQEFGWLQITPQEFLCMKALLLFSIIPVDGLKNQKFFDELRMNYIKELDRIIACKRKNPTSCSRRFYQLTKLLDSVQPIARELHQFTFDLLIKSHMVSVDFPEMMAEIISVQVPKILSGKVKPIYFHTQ
# bovine Estrogen Receptor (ER), ESR1 (gene 407238), sequence (P49884 whole entry, looked up): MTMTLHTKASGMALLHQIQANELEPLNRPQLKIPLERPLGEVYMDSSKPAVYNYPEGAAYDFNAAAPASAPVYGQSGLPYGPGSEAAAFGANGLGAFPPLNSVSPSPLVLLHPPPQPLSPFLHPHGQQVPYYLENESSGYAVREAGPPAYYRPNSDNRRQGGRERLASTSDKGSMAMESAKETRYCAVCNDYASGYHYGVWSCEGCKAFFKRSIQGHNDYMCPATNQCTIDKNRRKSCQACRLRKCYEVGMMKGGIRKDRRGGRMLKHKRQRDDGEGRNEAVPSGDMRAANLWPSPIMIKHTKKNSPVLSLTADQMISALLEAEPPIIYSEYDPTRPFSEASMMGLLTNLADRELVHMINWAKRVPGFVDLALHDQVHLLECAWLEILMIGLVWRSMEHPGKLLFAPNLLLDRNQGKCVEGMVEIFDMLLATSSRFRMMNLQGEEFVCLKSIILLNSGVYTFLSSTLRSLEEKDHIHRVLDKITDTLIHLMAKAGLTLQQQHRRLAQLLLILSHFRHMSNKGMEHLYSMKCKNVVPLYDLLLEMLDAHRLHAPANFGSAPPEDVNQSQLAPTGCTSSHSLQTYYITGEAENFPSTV
smiles,measurement,setting,value
CCCCCC(=O)O[C@]1(C(C)=O)CC[C@H]2[C@@H]3CCC4=CC(=O)CC[C@]4(C)[C@H]3CC[C@@]21C,outcome,[1],inactive
same,AC50,[2],1.12 µM (active)
same,outcome,[3],inactive
same,outcome,[4],inactive
[O-]/[N+](=N\O)c1ccccc1,outcome,[2],inactive
same,outcome,[3],inactive
O=C(O)c1cc2ccccc2cc1O,outcome,[5],inactive
CC1=CCC(C(C)C)=CC1,outcome,[3],inactive
CN1CCc2cccc3c2[C@H]1Cc1ccc(O)c(O)c1-3,AC50,[5],0.02 µM (active)
same,outcome,[3],inactive
same,outcome,[6],inactive
CCNC(=S)NCC,outcome,[5],inactive
same,outcome,[3],inactive
same,outcome,[4],inactive
NC(N)=S,outcome,[3],inactive
C1CCCNCC1,outcome,[3],inactive
same,outcome,[6],inactive
CC(=O)OC/C=C(C)/C=C/C=C(C)/C=C/C1=C(C)CCCC1(C)C,outcome,[3],inactive
CCCCCCC(C)O (stereo not given),AC50,[5],43.2 µM (active)
same,outcome,[3],inactive
same,outcome,[6],inactive
same,outcome,[4],inactive
c1ccc(OCCOc2ccccc2)cc1,outcome,[5],inactive
same,outcome,[3],inactive
same,outcome,[6],inactive
same,outcome,[4],inactive
Cc1cccc(C)c1,outcome,[3],inactive
C=CCOCC(O)CO (stereo not given),AC50,[2],1.33 µM (active)
NNC(=O)OCc1ccccc1,outcome,[5],inactive
CCCc1ccc(O)cc1,outcome,[2],inactive
same,outcome,[5],inactive
same,outcome,[3],inactive
same,AC50,[6],63.7 µM (active)
same,AC50,[4],45.2 µM (active)
CCCCCC1C(=O)CCC1CC(=O)OC (stereo not given),AC50,[2],17.7 µM (active)
same,outcome,[3],inactive
same,outcome,[6],inactive
CCc1cccc(O)c1,outcome,[5],inactive
same,outcome,[3],inactive
same,outcome,[6],inactive
same,outcome,[4],inactive
N#CCCCC(C#N)CCC#N (stereo not given),outcome,[2],inactive
Nc1cc([N+](=O)[O-])ccc1C(=O)O,outcome,[5],inactive
CC(C)(C)c1cccc(O)c1,outcome,[2],inactive
same,outcome,[5],inactive
same,outcome,[3],inactive
same,outcome,[7],inactive
same,outcome,[8],inactive
COc1ccc(OC)cc1,outcome,[3],inactive
NCCN1CCNCC1,outcome,[3],inactive

# — PubChem BioAssay (EPA / NIEHS)
